# Screen size: about 200,000 compounds; about 80 (0.04%) were called active. The entries come from a sample that favours actives as a whole. Values without a mark were called inactive.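 The calls were made as follows: active = activation above the mean across all tested compounds plus 3 SD, cutoff set per campaign (cut at about 5.5% in these data); inactive = the rest.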
# Assay: Hsp70 promoter-driven reporter induction – cell-based, HeLa, Hsp70 promoter luciferase, luminescence, 10 µM, primary screen (AID 1203);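 also: 100% = MG132 at 30 µM as the positive control and 0% = DMSO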
# Conditions: at 10 µM, active compounds read high, scaled: vehicle 0, proteasome-inhibitor control 100%
row,SMILES,activation
1,C/C(=N/OC(=O)c1c(-c2c(F)cccc2Cl)noc1C)c1cnccn1,-0.36%
2,COCC(C)n1c(C)cc(C(=O)CSc2cc(C)c3ccccc3n2)c1C (configuration not stated),-0.27%
3,COc1ccc(CNC(=O)C2CCN(S(C)(=O)=O)CC2)cc1,-0.22%
4,CN(C)c1ccc(C(CNC(=O)c2ccc(F)cc2)c2c[nH]c3ccccc23)cc1 (configuration not stated),-0.32%
5,Cc1cc(C)c(OCCN2CC(C)OC(C)C2)c(Br)c1 (configuration not stated),-0.19%
6,CC(NC(=S)Nc1ccc(OC(F)F)cc1)c1ccc(F)cc1 (configuration not stated),-0.29%
7,CN(C)c1ccc(C2Nc3ccccc3C(=O)N2NS(=O)(=O)c2ccccc2)cc1 (configuration not stated),-0.44%
8,CN(C)C(=O)N1CCNCC1,-0.1%
9,Cc1cccc(NC(=S)NC(=O)c2ccc(Br)o2)c1,0.26%
10,COc1ccc(/C=N/N=C/c2c[nH]c(=O)c(C#N)c2Nc2ccccc2)cc1,-0.38%
11,CCOc1ccc(C(CC(=O)O)n2cnnn2)cc1OC (configuration not stated),-0.16%
12,CCC(=O)OCc1c(C(F)(F)F)nn(C)c1Oc1cccc(C(F)(F)F)c1,-0.27%
13,Cc1ccc(CN2CCN(Cc3ccc4ncccc4c3)CC2CCO)cc1 (configuration not stated),-0.4%
14,CCCC1CCC(=NNC(=S)NCCc2ccccc2)CC1 (configuration not stated),-0.28%
15,COc1ccc(NC(=O)COC(=O)c2ccc(NS(=O)(=O)/C=C/c3ccccc3)cc2)cc1,-0.47%
16,CCOc1ccc(-c2n[nH]c(C)c2-c2ccccn2)c(O)c1,-0.39%
17,Cc1ccnc(SCC(N)=O)n1,-0.02%
18,O=C(NCc1ccccc1Cl)C1CCC(CNc2c(N3CCCCC3)c(=O)c2=O)CC1 (configuration not stated),0.08%
19,Cc1cc(C)n(CC(=O)Nc2ccc([N+](=O)[O-])cc2)n1,-0.28%
20,COc1ccc2c(CC(=O)OCC(=O)Nc3ccccc3[N+](=O)[O-])coc2c1,-0.38%
21,CC1CN/C(=C\C(=O)c2ccc(Br)cc2)C(=O)N1 (configuration not stated),-0.31%
22,Cc1cc(C)c2[nH]c(=O)c(CN(Cc3ccccc3)C(=S)NCCCN(C)C)cc2c1,-0.22%
23,N#C/C(=C/c1ccc(N2CCCCC2)o1)C(=O)NCCc1c[nH]c2ccccc12,-0.42%

row,SMILES,activation
1,O=C(Nc1ccccc1Cl)/C(Cl)=C(\Cl)S(=O)c1ccccc1 (configuration not stated),26.1% (active)
2,C=CCn1cc(C(=O)NCc2ccc(Cl)cc2)c(=O)c2cc(S(=O)(=O)N(CC)CC)ccc21,-0.11%
3,CN1C(=O)/C(=C/c2ccc(C(=O)NC3CCCC3)cc2)Oc2ccccc21,0.12%
4,CC(C)(C)NC(=O)Cn1cnc2cc([N+](=O)[O-])ccc2c1=O,0.46%
5,C/C(=N\NC(=O)CNc1cccc2ccccc12)c1ccc(Br)s1,-0.39%
6,OCCC1CN(Cc2ccccc2-c2ccco2)CCN1Cc1ccsc1 (configuration not stated),-0.08%
7,CSCCC(=O)N1CCCC(CNC(=O)c2ccccc2Cl)C1 (configuration not stated),-0.44%
8,CCOc1ccc(NC(=O)C2CC(=O)N=C(N)S2)cc1 (configuration not stated),-0.33%
9,CCC(=O)NC(Nc1cc(C)ccn1)(C(F)(F)F)C(F)(F)F,-0.11%
10,NC(=O)c1ccc(NC(=O)COC(=O)c2c3c(nc4ccccc24)/C(=C\c2ccc4c(c2)OCO4)CCC3)cc1,-0.43%
11,COc1cccc(-c2nn(-c3ccccc3)cc2/C=C(\C#N)C(=O)NCCCn2ccnc2)c1,-0.06%
12,CCCC(C)C(=O)NCc1ccncc1 (configuration not stated),0.15%
13,COc1ccc(OCC(O)CNC(=O)Nc2ccc(Cl)cc2)cc1 (configuration not stated),-0.12%
14,C/C(=N\NC(=O)CCn1nc(C)cc1C)C(C)(C)C,-0.13%
15,CC(=O)c1ccc(NC(=O)C(C)N(C)CC(=O)Nc2ccccc2Cl)cc1 (configuration not stated),-0.06%
16,CC(C)CN(C(=O)CN1CCN(S(=O)(=O)c2ccccc2)CC1)c1c(N)n(CC(C)C)c(=O)[nH]c1=O,0.23%
17,CCSC1=NCCN1S(=O)(=O)c1ccc(F)cc1,-0.26%
18,COc1ccc(CC(=O)Nc2cc(S(=O)(=O)N3CCCCC3)ccc2N2CCN(C)CC2)cc1,-0.39%
19,OCCC1CN(Cc2ccc3nsnc3c2)CCN1C1CCCCC1 (configuration not stated),-0.14%
20,Fc1cccc(Cc2noc(CN3CCN(c4cnccn4)CC3)n2)c1,0.1%
21,CC1Cc2ccccc2N1C(=O)CSc1nnc(-c2ccc(S(=O)(=O)N3CCCC3)cc2)n1C (configuration not stated),0.16%
22,O=C(Nc1cccc(Cl)c1)Nc1ccccc1NS(=O)(=O)c1cccs1,-0.23%
23,Cc1ccccc1NC(=O)Cn1c(=O)n(CC2CCCO2)c(=O)c2ccccc21 (configuration not stated),-0.17%

row,SMILES,activation
1,CCN(CC)Cc1nc2sc(C)c(C)c2c(=O)[nH]1,-0.4%
2,Cc1cccc(CSc2nnc(C)c(=O)n2N)c1,-0.18%
3,COCc1c(C(=O)OCc2c(C)noc2C)oc2ccccc12,0.25%
4,Cc1ccccc1N1C(=O)C(Oc2ccc(Cl)cc2)C1CNCC1CCCO1 (configuration not stated),-0.08%
5,CCOc1ccc(N2CC(C(=O)NCCN3C(=O)S/C(=C\c4cccnc4)C3=O)CC2=O)cc1 (configuration not stated),-0.14%
6,Cc1cc(C(=O)NNC(=O)c2cccc(S(=O)(=O)N3CCOCC3)c2)c2ccccc2n1,-0.21%
7,CCc1cc2c(=O)c(-c3ccc(F)cc3)c(C(F)(F)F)oc2cc1OCC(=O)O,-0.05%
8,c1ccc(-n2nnnc2NC2CCCCCC2)cc1,-0.52%
9,COc1ccc(S(=O)(=O)N(C)CC(=O)N2CCCC2)cc1Cl,-0.1%
10,Cc1ccc(C(=O)NCC(=O)O)s1,0.11%
11,Cc1nnc(SCC(=O)NNC(=O)c2ccc(Cl)cc2)n1CC1CCCO1 (configuration not stated),-0.36%
12,O=C(CC(=O)N/N=C\c1ccc(F)cc1)NCCc1ccccc1,-0.23%
13,C/C(CC(=O)N1CCN(C=O)CC1)=N\NC(=O)c1ccc(Br)cc1,-0.22%
14,Cc1ccc(-n2c(SCC(=O)N3c4ccccc4Sc4ccccc43)nnc2-c2ccncc2)cc1,-0.33%
15,CCCC1NC(=S)NC(C)=C1C(C)=O (configuration not stated),-0.09%
16,CC[C@H]1OC(=O)[C@H](C)[C@@H](O[C@H]2C[C@@](C)(OC)[C@@H](O)[C@H](C)O2)[C@H](C)[C@@H](O[C@@H]2O[C@H](C)C[C@H](N(C)C)[C@H]2O)[C@](C)(O)C[C@@H](C)[C@@H]2N[C@@H](COCCOC)O[C@H]([C@H]2C)[C@]1(C)O,-0.19%
17,CCC(=O)c1ccc(OCC(O)Cn2nc(C)c(C(C)=O)c2C)cc1 (configuration not stated),0%
18,O=C1Oc2ccccc2C(=O)/C1=C/c1ccccc1O,-0.37%
19,Cc1nc(S(=O)(=O)c2ccc(Br)cc2)nc2c1CCC2,-0.24%
20,CCc1ccc(NC(=O)C(C)OC(=O)/C=C/c2cccc([N+](=O)[O-])c2)cc1 (configuration not stated),-0.25%
21,C/C(CC(=O)Nc1cccc(F)c1)=N\NC(=O)C(=O)NC1CCCCC1,-0.18%
22,COc1ccccc1C(c1nnnn1CC1CCCO1)N1CCN(c2ccccc2)CC1 (configuration not stated),-0.43%
23,COc1ccc(C(=O)CSc2nnnn2C)c(OC)c1,0.02%

row,SMILES,activation
1,CC(C)(C)c1ccc(NC(=O)COC(=O)CCc2nc3ccccc3c(=O)[nH]2)cc1,-0.35%
2,O=S(=O)(N1CCCCC1)N1CCNCC1,-0.19%
3,C=CCN(c1ccc(Cl)cc1)S(=O)(=O)c1cccc(C(=O)OCC(=O)N(C)C)c1,-0.3%
4,Cc1ccc(N2C(=O)C(NC(=O)c3c(F)cccc3F)(C(F)(F)F)C3=C2CC(C)(C)CC3=O)cc1 (configuration not stated),-0.33%
5,CCNC(=O)NNC(=O)C1CC(c2cccs2)=NO1 (configuration not stated),-0.44%
6,N#Cc1c(-c2ccc(F)cc2)nc(-c2ccccc2)[nH]c1=O,-0.14%
7,Cc1cccc(OCC(O)CN2CCN(CCN3C(=O)c4cccc5cccc(c45)C3=O)CC2)c1C (configuration not stated),-0.21%
8,Cc1ccc(CN2CCN(Cc3cccc(C)n3)CC2CCO)cc1 (configuration not stated),0.01%
9,CC(C)C(=O)Nc1c(O)c2ccccc2[nH]c1=O,-0.15%
10,CC(OC(=O)c1ccccc1OCc1ccc(Cl)cc1)C(N)=O (configuration not stated),-0.14%
11,CC(=O)c1ccccc1NC(=O)CC1(CC(=O)O)CCCCC1,-0.11%
12,O=C1NC2(CCCCCC2)C(=O)N1CCS(=O)(=O)Oc1ccccc1,-0.27%
13,O=C(CSc1ccc([N+](=O)[O-])cn1)Nc1ccc(N2CCOCC2)cc1,-0.24%
14,COc1ccccc1C(=O)CSc1cccc[n+]1[O-],0.19%
15,O=C(NCCOCc1ccc(Cl)cc1)c1ncn[nH]1,-0.36%
16,N=C1C(=O)OCC1c1ccccc1NC(=O)CN1CCCCC1 (configuration not stated),-0.34%
17,Cn1nc(C(F)(F)F)c2cc(C(=O)N3CCOCC3)sc21,0.19%
18,COc1ccc(/C=C/C(=O)Nc2ccc(C34CC5CC(CC(O)(C5)C3)C4)cc2)cc1OC,0.8%
19,CC(=O)Nc1ccc(OCC(=O)NCc2ccc(C)cc2)cc1,-0.17%
20,OCCC1CN(Cc2cnc(-c3ccccc3)s2)CCN1CCc1ccccc1 (configuration not stated),0.55%
21,CC1CCN(C(=S)c2cccc([N+](=O)[O-])c2)CC1,-0.04%
22,O=[N+]([O-])c1cccc(C2=NCCS2)c1,-0.29%
23,CCOC(=O)c1c(CN(C)C)n(-c2ccccc2)c2cc(Br)c(O)cc12,-0.03%
